# Experimental data as given in paper PMC6792352, “Limited Chemical Structural Diversity Found to Modulate Thyroid Hormone Receptor in the Tox21 Chemical Library” (Environmental Health Perspectives, 2019).
# Where a name gives a salt, the structure may show the parent alone. Read-outs that look alike come from different tables or passages of the source.
# Tested on: thyroid hormone receptor (endogenous TRα and TRβ)
# Parameters: species or system GH3-TRE-Luc (rat pituitary); GH3-TRE-Luc luciferase reporter, antagonist mode against 1 nM T3, loss of signal, qHTS
# [1] = read-out: Average AC50 (uM) GH3-TRE-Antag, antagonist mode, 1 nM T3, no GH3 cytotoxicity hit, Average AC50 (uM) GH3-TRE-Antag, 24 h
# [2] = read-out: Average AC50 (uM) GH3-TRE-Antag, antagonist mode, 1 nM T3, no GH3 cytotoxicity hit
Structure (SMILES),AC50 [1],AC50 [2]
OCCOCCN1CCN(C2=Nc3ccccc3Sc3ccccc32)CC1 [Quetiapine],34 µM,
CC(C)n1c(/C=C/[C@H](O)C[C@H](O)CC(=O)O)c(-c2ccc(F)cc2)c2ccccc21 (racemic) [Fluvastatin],45.3 µM,
CC(C)c1c(C(=O)Nc2ccccc2)c(-c2ccccc2)c(-c2ccc(F)cc2)n1CC[C@@H](O)C[C@@H](O)CC(=O)O [Atorvastatin],0.321 µM,
CCCCCCn1cc[n+](C)c1 [1-Hexyl-3-methylimidazolium trifluoromethanesulfonate],52.5 µM,
Oc1ccccc1/C=N/Cc1ccccc1 [Norletimol],,> 50 µM
CC(=O)OCC(=O)[C@H]1CC[C@H]2[C@@H]3CCC4=CC(=O)CC[C@]4(C)[C@H]3CC[C@]12C [Deoxycorticosterone acetate],,25.2 µM
O=C(O)Cc1sc(-c2ccccc2)nc1-c1ccc(Cl)cc1 [Fentiazac],,> 50 µM
CCOC1O[C@H]([C@@H](COCc2ccccc2)OCc2ccccc2)[C@H](OCc2ccccc2)[C@H]1O (stereo partly shown) [Tribenoside],,11.1 µM
CN1CCCN=C1COC(=O)C(O)(c1ccccc1)C1CCCCC1 (stereo not shown) [Oxyphencyclimine hydrochloride],,43.3 µM
C=C(C)C(=O)Nc1ccc(Cl)c(Cl)c1 [Chloranocryl],,55.5 µM
CC1=CC[C@H](C(C)C)C=C1 [(R)-alpha-Phellandrene],,54.5 µM
CC(C)N(C(=O)COc1nnc(C(F)(F)F)s1)c1ccc(F)cc1 [Flufenacet],,53.2 µM
C[C@]12CC[C@@H]3c4ccc(O)cc4CC[C@H]3[C@@H]1CC[C@H]2O [17alpha-Estradiol],,27 µM
C[C@]12CC[C@H](O)CC1=CC[C@@H]1[C@@H]2CC[C@]2(C)C(=O)CC[C@@H]12 [Dehydroepiandrosterone],,> 50 µM
CC(C(=O)O)c1ccc(C2CCCCC2)c2ccccc12 (stereo not shown) [Quadrisol],,35.8 µM
CC(C)C(C(=O)OC(C#N)c1cccc(Oc2ccccc2)c1)c1ccc(Cl)cc1 (stereo not shown) [Fenvalerate],,37.1 µM
COc1ccc(-c2cc(=S)ss2)cc1 [Anethole trithione],,> 50 µM
"CNC(=O)Nc1ccc(Cl)c(Cl)c1 [N-(3,4-Dichlorophenyl)-N'-methylurea]",,48.2 µM
N=C(N)NC(=N)NCCc1ccccc1 [Phenformin hydrochloride],,> 20 µM
CC1(C)C(/C=C(\Cl)C(F)(F)F)C1C(=O)OC(C#N)c1cccc(Oc2ccccc2)c1 (stereo not drawn) [alpha-Cyhalothrin],,26.1 µM
O=C(Nc1ccccc1)c1ccccc1O [Salicylanilide],,48.9 µM
COc1ccc2[nH]c([S+]([O-])Cc3ncc(C)c(OC)c3C)nc2c1 (stereo not shown) [Omeprazole],,> 50 µM
CC1(C)C(C=C(Cl)Cl)[C@@H]1C(=O)O[C@@H](C#N)c1ccc(F)c(Oc2ccccc2)c1 (stereo partly shown) [Cyfluthrin],,39.9 µM
"CCCCOCCOC(=O)COc1cc(Cl)c(Cl)cc1Cl [2,4,5-T-butotyl]",,80.4 µM
NNc1ccc(C(=O)O)cc1 [4-Hydrazinobenzoic acid hydrochloride],,84.8 µM
CC(C(=O)O)c1ccc(N2Cc3ccccc3C2=O)cc1 (stereo not shown) [Indoprofen],,7.85 µM
Cc1cc(O)c2c(c1)C(=O)c1cccc(O)c1C2=O [Chrysophanic acid],,40.7 µM

Structure (SMILES),AC50 [1],AC50 [2]
OCCCCCCCCCCCCBr [12-Bromo-1-dodecanol],,85.6 µM
C#C[C@]1(O)CC[C@H]2[C@@H]3CCC4=CC(=O)CC[C@]4(C)[C@H]3CC[C@@]21C [Ethisterone],,7.79 µM
CCc1ccc(CCOc2ccc(CC3SC(=O)NC3=O)cc2)nc1 (stereo not shown) [Pioglitazone hydrochloride],,> 50 µM
CCC(Cc1c(I)cc(I)c(N)c1I)C(=O)O (stereo not shown) [Iopanoic acid],,> 20 µM
COc1ccccc1NC(=O)c1cc2ccccc2cc1O [3-Hydroxy-2-naphthoic o-anisidide],,10.4 µM
Cn1cc(C(=O)[C@@H]2CCc3nc[nH]c3C2)c2ccccc21 [Ramosetron hydrochloride],,40.9 µM
O=C(CCC1CCN(Cc2ccccc2)CC1)c1ccc2c(c1)NCCCC2 [Zanapezil fumerate],,12.4 µM
CCCN1C[C@H](CSC)C[C@@H]2c3cccc4[nH]cc(c34)C[C@H]21 [Pergolide methanesulfonate],,10.1 µM
CCOC(=O)NC(=S)Nc1ccccc1NC(=S)NC(=O)OCC [Thiophanate],,47.1 µM
O=S1(=O)c2cccc3cccc(c23)N1CCCN1CCN(c2ccc(F)cc2)CC1 [Fananserin],,> 50 µM
CC(C)C[C@H](NC(=O)OCC1c2ccccc2-c2ccccc21)C(=O)O [N-(9-Fluorenylmethoxycarbonyl)-L-leucine],,> 90 µM
"Nc1c2ccccc2nc2ccccc12 [9-Aminoacridine, monohydrochloride, monohydrate]",,3.62 µM
"Nc1cc(Cl)c(N)c(Cl)c1 [2,6-Dichloro-1,4-benzenediamine]",,78 µM
COc1ccc(N=[N+]([O-])c2ccc(OC)cc2)cc1 [4-Azoxyanisole],,30.2 µM
CCCCCCCCCCCCCCC(Br)C(=O)O (stereo not shown) [2-Bromohexadecanoic acid],,53.6 µM
CCCCCc1ccco1 [2-Pentylfuran],,61.2 µM
"Clc1cc(Cl)c2c(c1)N=C1CCCCCN1C2 [1,3-dichloro-6,7,8,9,10,12-hexahydroazepino[2,1-b]quinazoline hydrochloride (1:1)]",,40.1 µM
N=C(N)NC(=O)c1nc(Cl)c(N)nc1N [Amiloride hydrochloride],56.7 µM,
CC1CC(OC(=O)C(O)c2ccccc2)CC(C)(C)C1 (stereo not shown) [Cyclandelate],,44.8 µM
C=C1C[C@H]2[C@@H]3C=C(C)C4=CC(=O)CC[C@]4(C)[C@H]3CC[C@]2(C)[C@@]1(OC(C)=O)C(C)=O [Melengestrol acetate],,26.6 µM
"CC(=O)C(Cl)C(=O)N(C)C (stereo not shown) [2-Chloro-N,N-dimethyl-3-oxobutanamide]",,90.4 µM
CCCCCC(C=O)=Cc1ccccc1 [Pentylcinnamaldehyde],,> 50 µM
Cc1c(Cl)cccc1Nc1ccccc1C(=O)O [Tolfenamic acid],,12.5 µM
CCOCN(C(=O)CCl)c1c(C)cccc1CC [Acetochlor],,75.3 µM
CC(C)(C)c1ccc(OC(=O)c2ccccc2O)cc1 [4-tert-Butylphenyl salicylate],,> 90 µM
"c1ccc2c(c1)CCc1ccccc1N2 [10,11-Dihydro-5H-dibenz[b,f]azepine]",,40.6 µM
CCC[C@@]1(CCc2ccccc2)CC(O)=C([C@H](CC)c2cccc(NS(=O)(=O)c3ccc(C(F)(F)F)cn3)c2)C(=O)O1 [Tipranavir],,36.8 µM

Structure (SMILES),AC50 [1],AC50 [2]
Nc1ccc2c3c(cccc13)-c1ccccc1-2 [3-Aminofluoranthene],,40.9 µM
CO[C@@H]1[C@H](OC(=O)NC(=O)CCl)CC[C@]2(CO2)[C@H]1[C@@]1(C)O[C@@H]1CC=C(C)C [o-(Chloroacetylcarbamoyl)fumagillol],,4.57 µM
CCCCCc1ccc(C)cc1O [Amylmetacresol],,23.6 µM
COc1ccc(-c2coc3cc(O)cc(O)c3c2=O)cc1 [Biochanin A],,67 µM
c1ccc(P(c2ccccc2)c2ccccc2)cc1 [Triphenylphosphine],,> 90 µM
Clc1ccc(CCC(Cn2ccnc2)Sc2c(Cl)cccc2Cl)cc1 (stereo not shown) [Butoconazole nitrate],,17.9 µM
COc1nc(N)nc2c1ncn2[C@@H]1O[C@H](CO)[C@@H](O)[C@@H]1O [Nelarabine],,25.2 µM
CC(C)C(O)(c1ccc(OC(F)(F)F)cc1)c1cncnc1 (stereo not shown) [Flurprimidol],,70.7 µM
COc1cccc(C(=O)NN(C(=O)c2cc(C)cc(C)c2)C(C)(C)C)c1C [Methoxyfenozide],,55.4 µM
"Oc1cc(Cl)cc(Cl)c1Cl [2,3,5-Trichlorophenol]",,57 µM
CCCCCCCC(=O)Oc1c(Br)cc(C#N)cc1Br [Bromoxynil octanoate],,74 µM
CCCCc1c(C)nc(NCC)nc1OS(=O)(=O)N(C)C [Bupirimate],,> 90 µM
Fc1ccc([C@@]2(Cn3cncn3)O[C@@H]2c2ccccc2Cl)cc1 (racemic) [Epoxiconazole],,41.2 µM
COC(=O)N[C@H](C(=O)N[C@@H](Cc1ccccc1)[C@@H](O)CN(Cc1ccc(-c2ccccn2)cc1)NC(=O)[C@@H](NC(=O)OC)C(C)(C)C)C(C)(C)C [Atazanavir],,19.5 µM
O=S(=O)(c1cccc2cnccc12)N1CCCNCC1 [Fasudil hydrochloride],,30.1 µM
CCCCOC(=O)CC(CC(=O)OCCCC)(OC(C)=O)C(=O)OCCCC [Acetyl tributyl citrate],,35.1 µM
O=C(Oc1ccccc1)c1ccc2ccccc2c1O [Phenyl 1-hydroxy-2-naphthoate],,84.9 µM
O=C1c2ccccc2C(=O)C1(O)O [Ninhydrin],,80 µM
O=C(O)C1(C(=O)Nc2ccc(Cl)cc2Cl)CC1 [Cyclanilide],,64.4 µM
CC(C)Oc1ccc2c(=O)c(-c3ccccc3)coc2c1 [Ipriflavone],,25 µM
CCCCCCCCc1ccc(S(=O)(=O)O)cc1 [Sodium 4-octylbenzenesulfonate],,53 µM
Cc1cc(OI)c(C(C)C)cc1-c1cc(C(C)C)c(OI)cc1C [Thymol iodide],,37.3 µM
CNC(=O)c1ccccc1Sc1ccc2c(/C=C/c3ccccn3)n[nH]c2c1 [Axitinib],,0.777 µM
"O=C(c1ccc(O)cc1O)c1ccc(O)cc1O [2,2',4,4'-Tetrahydroxybenzophenone]",,39.2 µM
O=c1oc2c(O)c(O)cc3c(=O)oc4c(O)c(O)cc1c4c23 [Ellagic acid],,12.9 µM
